The experiment in a line: COX5a mRNA reduction in C2C12 myotubes – cell-based, RT-qPCR, cherry-picked samples, dose response (AID 743461). To be noted: C2C12 myotubes PGC-1a adenovirus, at 0.0285 µM.

The structures appear in SMILES notation. Some of the results follow. A number with no mark means an inactive call.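 How the source made its calls: active means fitted dose curve reaching 40% activity at or below the highest valid dose tested; inconclusive means flat fit between 30% and 70%, or an unusable fit; inactive means the rest.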

As for `N#Cc1ccc(-c2ccc(C3[C@@H]4CN(S(=O)(=O)c5ccc(F)cc5)C[C@H]3N4)cc2)cc1` (stereo partly specified), the maximal activity is -35.2%.

Source of the values: PubChem BioAssay AID743461 (Broad Institute, 2014).
